# Assay results reported in ChEMBL document CHEMBL4513146, “CO-ADD screening of Karazin Kharkiv National University (Ukraine) compounds”.
# Measured potencies and affinities stand elsewhere.
# Experiments:
# [1] = test system: Klebsiella pneumoniae; settings: Concentration 32 ug.mL-1;; ASSAY_TEST Inhibition of Bacterial Growth; detection method Absorption (OD600); MEDIA CAMHB; plate type 384well; NBS; CORNING #3640; time 18 hr
# [2] = test system: Candida albicans; settings: Concentration 32 ug.mL-1; ASSAY_TEST Inhibition of Fungal Growth; detection method Absorption (OD530)
# [3] = test system: Cryptococcus neoformans; settings: Concentration 32 ug.mL-1; ASSAY_TEST Inhibition of Fungal Growth; detection method Resazurin; Absorption (OD600-OD570); plate type 384well; NBS; CORNING #3640
Compound,Inhibition [1] [%],Inhibition [2] [%],Inhibition [3] [%]
Cc1ccc(-c2cc3c4nn(CC(=O)Nc5cc(F)ccc5C)c(=O)n4ccn3n2)cc1C,2.94,-1.13,-10.17
COc1ccc(NC(=O)C(C)Sc2nnc3c(=O)n(-c4cccc(OC)c4)ccn23)cc1 (centres undefined),4.86,-0.02,-10.81
CC(C)c1ccc(NC(=O)Cn2nc3c(Sc4ccccc4)nccn3c2=O)cc1,-10.24,23.16,-7.48
O=C(CSc1nnc2c(=O)n(-c3ccccc3)ccn12)c1c[nH]c2ccccc12,19.5,3.09,-9.19
CC(=O)c1ccc(NC(=O)Cn2nc3c(SC4CCCCC4)nccn3c2=O)cc1,4.71,0.5,-15.4
Cc1ccccc1Oc1nc2ccccc2n2c(=O)n(CC(=O)Nc3ccccc3C(F)(F)F)nc12,7.22,11.93,-23.01
COC(=O)c1ccccc1NC(=O)Cn1nc2c(SC3CCCCC3)nccn2c1=O,12.08,1.97,-21.3
COc1cccc(-n2ccn3c(SCc4cccc(F)c4)nnc3c2=O)c1,9.47,1.25,-9.96
COc1ccc(CNC(=O)Cn2nc3c4cc(-c5ccc(Cl)cc5)nn4ccn3c2=O)cc1,11.83,1.19,-27.86
Cc1ccc(NC(=O)Cn2nc3c(SC4CCCCC4)nccn3c2=O)cc1F,13.26,-0.51,-26.18
Cc1ccc(Oc2nccn3c(=O)n(CC(=O)Nc4cccc(Br)c4)nc23)cc1,11.55,24.3,-18.68
CC(C)c1ccc(N(Cc2ccc(Cl)cc2)S(=O)(=O)c2cccn3cnnc23)cc1,9.01,2.08,-6.18
Cc1ccc(-n2ccn3c(=O)n(Cc4ccc(F)cc4)nc3c2=O)cc1C,10.23,1.58,-18.28
CCc1cccc(NC(=O)Cn2c(=O)c3nnc(C(C)C)n3c3ccccc32)c1,9.33,1.02,-21.01
COC(=O)c1ccc(NC(=O)Cn2nc3ccc(S(=O)(=O)c4ccccc4)nn3c2=O)cc1,3.88,1.43,-5.62
Cc1ccc(Sc2ccc3nn(CC(=O)Nc4ccc(F)c(Cl)c4)c(=O)n3n2)cc1,6.66,6.36,-7.28
Cc1ccc(Oc2nccn3c(=O)n(CC(=O)Nc4ccccc4Br)nc23)cc1,15.36,1.31,-18.92
CCOc1ccc(-n2ccn3c(SCC(=O)c4ccc(C)cc4C)nnc3c2=O)cc1,5.02,2.76,-5.48
Cc1cccc(C)c1NC(=O)CSc1nc2ccccc2n2c(C)nnc12,9.22,0.67,-4.49
N#Cc1cccc(NC(=O)CSc2nnc3c4cc(-c5ccccc5)nn4ccn23)c1,9.61,7.44,-14.96
CCc1nnc2c(S(=O)(=O)N(Cc3cc(F)cc(F)c3)c3ccccc3)cccn12,9.94,6.55,-7.12
CCc1nnc2c(=O)n(CC(=O)Nc3ccc(NC(C)=O)cc3)c3ccccc3n12,5.97,5.77,-14.46
COc1ccc(N(Cc2ccc(OC)c(F)c2)S(=O)(=O)c2ccc3nncn3c2)cc1,12.76,2.89,0.06
Cc1ccc(-c2cc3c4nn(CC(=O)N5CCN(c6ccc(F)cc6)CC5)c(=O)n4ccn3n2)cc1C,7.51,1.65,-26.79
Cc1cc2nn(CC(=O)Nc3ccc(F)c(F)c3)c(=O)n2c(Nc2ccc(F)c(C)c2)n1,10.55,1.57,-7.1
Cc1cc(C)c(NC(=O)Cn2nc3c(N4CCCC(C)C4)nccn3c2=O)c(C)c1 (centres undefined),-3.43,-1.23,-2.74
COc1ccc(NC(=O)Cn2nc3c(N4CC(C)CC(C)C4)nccn3c2=O)c(OC)c1 (centres undefined),17.76,1.51,-7.52
O=S(=O)(c1ccc2nncn2c1)N(Cc1cccc(Cl)c1)c1ccc2c(c1)OCO2,8.88,1.66,-13.77
